# Laboratory results as given in the supplement of paper PMC6089552.
# The whole screen tested about 3,200 compounds, of which about 300 (9.4%) showed activity. What follows is part of a selection rich in actives, with near analogues and random picks from the rest.
# Tested on: A673/TR/shEF
# Assay: cell viability (LOESS-normalised, relative to median of negative controls) (log2 ratio); higher = more viable cells (less compound effect), active = hit call of the paper (over 3 MAD below the median)
# Details: treatment time: 72 h
# Method in brief: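 A673/TR/shEF Ewing sarcoma cells (1,500 per well, 384-well plates) were grown with or without doxycycline to induce EWS-FLI1 shRNA knockdown, starting 24 h before compounds. Library compounds at two or more concentrations, with DMSO controls, were added for three days. Cell viability was read by CellTiter-Glo luminescence on an Envision reader, then LOESS-corrected per plate, divided by the median of negative controls and log2-transformed. Hits were wells at least three median absolute deviations from the median of all screened wells.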
# [1] = 0.25 µM, library screen: screen1, EWS-FLI1 expression: high (no doxycycline)
# [2] = 0.25 µM, library screen: screen1, EWS-FLI1 expression: low (doxycycline-induced shRNA knockdown)
# [3] = 2.5 µM, library screen: screen1, EWS-FLI1 expression: high (no doxycycline)
# [4] = 2.5 µM, library screen: screen1, EWS-FLI1 expression: low (doxycycline-induced shRNA knockdown)
# [5] = 0.025 µM, library screen: screen1, EWS-FLI1 expression: high (no doxycycline)
# [6] = 0.025 µM, library screen: screen1, EWS-FLI1 expression: low (doxycycline-induced shRNA knockdown)
# [7] = 25 µM, library screen: screen1, EWS-FLI1 expression: high (no doxycycline)
# [8] = 25 µM, library screen: screen1, EWS-FLI1 expression: low (doxycycline-induced shRNA knockdown)
# [9] = 0.103 µM, library screen: screen3, EWS-FLI1 expression: high (no doxycycline)
# [10] = 0.103 µM, library screen: screen3, EWS-FLI1 expression: low (doxycycline-induced shRNA knockdown)
# [11] = 0.308 µM, library screen: screen3, EWS-FLI1 expression: high (no doxycycline)
# [12] = 0.308 µM, library screen: screen3, EWS-FLI1 expression: low (doxycycline-induced shRNA knockdown)
# [13] = 0.926 µM, library screen: screen3, EWS-FLI1 expression: high (no doxycycline)
# [14] = 0.926 µM, library screen: screen3, EWS-FLI1 expression: low (doxycycline-induced shRNA knockdown)
# [15] = 2.8 µM, library screen: screen3, EWS-FLI1 expression: high (no doxycycline)
# [16] = 2.8 µM, library screen: screen3, EWS-FLI1 expression: low (doxycycline-induced shRNA knockdown)
# [17] = 8.3 µM, library screen: screen3, EWS-FLI1 expression: high (no doxycycline)
# [18] = 8.3 µM, library screen: screen3, EWS-FLI1 expression: low (doxycycline-induced shRNA knockdown)
# [19] = 25 µM, library screen: screen3, EWS-FLI1 expression: high (no doxycycline)
# [20] = 25 µM, library screen: screen3, EWS-FLI1 expression: low (doxycycline-induced shRNA knockdown)
smiles,measurement,setting,value
COC1=C(OC)C(=O)C(C/C=C(\C)CC/C=C(\C)CC/C=C(\C)CC/C=C(\C)CC/C=C(\C)CC/C=C(\C)CC/C=C(\C)CC/C=C(\C)CC/C=C(\C)CCC=C(C)C)=C(C)C1=O,cell viability (log2),[1],0.0717 (inactive)
same,cell viability (log2),[2],0.153 (inactive)
same,cell viability (log2),[3],0.193 (inactive)
same,cell viability (log2),[4],0.233 (inactive)
C(#CC12CC3CC(CC(C3)C1)C2)CN1CCOCC1,cell viability (log2),[1],0.0887 (inactive)
same,cell viability (log2),[2],0.0273 (inactive)
same,cell viability (log2),[3],0.163 (inactive)
same,cell viability (log2),[4],0.0455 (inactive)
Brc1ccccc1CN1CCN(Cc2ccco2)CC1,cell viability (log2),[1],0.15 (inactive)
same,cell viability (log2),[2],0.0476 (inactive)
same,cell viability (log2),[3],0.0744 (inactive)
same,cell viability (log2),[4],0.0303 (inactive)
Cn1c(=O)[nH]c(=O)c2[nH]cnc21,cell viability (log2),[1],0.136 (inactive)
same,cell viability (log2),[2],-0.0262 (inactive)
same,cell viability (log2),[3],0.111 (inactive)
same,cell viability (log2),[4],0.0112 (inactive)
C=C(C)C1COc2cc3oc(=O)ccc3cc2O1 (stereo not given),cell viability (log2),[1],0.0489 (inactive)
same,cell viability (log2),[2],0.0843 (inactive)
same,cell viability (log2),[3],0.0665 (inactive)
same,cell viability (log2),[4],0.127 (inactive)
COc1ccc2c(c1)OC[C@@H](Cc1ccc(OC)c(OC)c1)[C@H]2O,cell viability (log2),[1],0.0776 (inactive)
same,cell viability (log2),[2],-0.01 (inactive)
same,cell viability (log2),[3],0.0904 (inactive)
same,cell viability (log2),[4],-0.0561 (inactive)
C[N+]1(C)C2CC[C@H]1CC(OC(=O)C(O)c1ccccc1)C2 (stereo not given in full),cell viability (log2),[1],0.0981 (inactive)
same,cell viability (log2),[2],0.0981 (inactive)
same,cell viability (log2),[3],0.164 (inactive)
same,cell viability (log2),[4],-0.0226 (inactive)
O=c1oc2cc3occc3cc2c2oc3cc4c(cc3c12)OCO4,cell viability (log2),[1],0.103 (inactive)
same,cell viability (log2),[2],-0.01 (inactive)
same,cell viability (log2),[3],0.0469 (inactive)
same,cell viability (log2),[4],0.0004 (inactive)
OC[C@@H](O)C(O)[C@H](O)CO,cell viability (log2),[1],0.179 (inactive)
same,cell viability (log2),[2],0.0545 (inactive)
same,cell viability (log2),[3],0.145 (inactive)
same,cell viability (log2),[4],0.0215 (inactive)
O=C(O)c1cc(NCc2cc(O)ccc2O)ccc1O,cell viability (log2),[5],0.268 (inactive)
same,cell viability (log2),[6],-0.135 (inactive)
same,cell viability (log2),[1],0.324
same,cell viability (log2),[2],0.0214 (inactive)
same,cell viability (log2),[3],-0.24 (active)
same,cell viability (log2),[4],-0.0017 (inactive)
same,cell viability (log2),[7],-0.388 (active)
same,cell viability (log2),[8],0.0315 (inactive)
O=C(O)c1cc(N(Cc2ccccc2O)Cc2cc(O)ccc2O)ccc1O,cell viability (log2),[5],0.17 (inactive)
same,cell viability (log2),[6],0.0496 (inactive)
same,cell viability (log2),[1],0.173 (inactive)
same,cell viability (log2),[2],0.132 (inactive)
same,cell viability (log2),[3],0.0556 (inactive)
same,cell viability (log2),[4],0.0297 (inactive)
same,cell viability (log2),[7],0.0931 (inactive)
same,cell viability (log2),[8],0.144 (inactive)
O=C(O)c1cc(O)ccc1O,cell viability (log2),[1],0.00691 (inactive)
same,cell viability (log2),[2],0.0897 (inactive)
same,cell viability (log2),[3],0.0219 (inactive)
same,cell viability (log2),[4],0.0883 (inactive)
Cc1ccc(NC(=O)c2ccc(CN3CCN(C)CC3)cc2)cc1Nc1nccc(-c2cccnc2)n1,cell viability (log2),[9],0.102 (inactive)
same,cell viability (log2),[10],0.119 (inactive)
same,cell viability (log2),[11],0.178 (inactive)
same,cell viability (log2),[12],0.125 (inactive)
same,cell viability (log2),[13],0.121 (inactive)
same,cell viability (log2),[14],0.129 (inactive)
same,cell viability (log2),[15],0.135 (inactive)
same,cell viability (log2),[16],0.128 (inactive)
same,cell viability (log2),[17],0.122 (inactive)
same,cell viability (log2),[18],0.126 (inactive)
same,cell viability (log2),[19],-0.195 (active)
same,cell viability (log2),[20],0.146 (inactive)
Nc1ccccc1NC(=O)c1ccc(CNc2nccc(-c3cccnc3)n2)cc1,cell viability (log2),[9],0.0488 (inactive)
same,cell viability (log2),[10],0.158 (inactive)
same,cell viability (log2),[11],0.0583 (inactive)
same,cell viability (log2),[12],0.0629 (inactive)
same,cell viability (log2),[13],-0.0966 (inactive)
same,cell viability (log2),[14],0.141 (inactive)
same,cell viability (log2),[15],-0.554 (active)
same,cell viability (log2),[16],0.00492 (inactive)
same,cell viability (log2),[17],-1.39 (active)
same,cell viability (log2),[18],-0.431 (active)
same,cell viability (log2),[19],-3.23 (active)
same,cell viability (log2),[20],-1.08 (active)
O=C(NCO)c1cccnc1,cell viability (log2),[1],0.28
same,cell viability (log2),[2],0.147 (inactive)
same,cell viability (log2),[3],0.255 (inactive)
same,cell viability (log2),[4],0.103 (inactive)
Cc1ccc(NC(=O)c2ccc(CN3CCN(C)CC3)cc2)cc1Nc1nc(-c2cccnc2)cs1,cell viability (log2),[9],0.122 (inactive)
same,cell viability (log2),[10],0.0762 (inactive)
same,cell viability (log2),[11],0.0521 (inactive)
same,cell viability (log2),[12],0.0956 (inactive)
same,cell viability (log2),[13],0.0749 (inactive)
same,cell viability (log2),[14],0.0933 (inactive)
same,cell viability (log2),[15],0.0638 (inactive)
same,cell viability (log2),[16],0.131 (inactive)
same,cell viability (log2),[17],0.061 (inactive)
same,cell viability (log2),[18],0.0802 (inactive)
same,cell viability (log2),[19],-0.709 (active)
same,cell viability (log2),[20],0.154 (inactive)
Cc1cn(-c2cc(NC(=O)c3ccc(C)c(Nc4nccc(-c5cccnc5)n4)c3)cc(C(F)(F)F)c2)cn1,cell viability (log2),[9],0.0821 (inactive)
same,cell viability (log2),[10],0.114 (inactive)
same,cell viability (log2),[11],0.0305 (inactive)
same,cell viability (log2),[12],0.0807 (inactive)
same,cell viability (log2),[13],0.00582 (inactive)
same,cell viability (log2),[14],0.101 (inactive)
same,cell viability (log2),[15],-0.0305 (inactive)
same,cell viability (log2),[16],0.116 (inactive)
same,cell viability (log2),[17],0.0184 (inactive)
same,cell viability (log2),[18],0.0705 (inactive)
same,cell viability (log2),[19],-0.057 (inactive)
same,cell viability (log2),[20],0.0892 (inactive)
Cc1ccncc1Nc1ncccc1C(=O)Nc1ccc(C2(C#N)CCCC2)cc1,cell viability (log2),[9],0.0267 (inactive)
same,cell viability (log2),[10],0.0194 (inactive)
same,cell viability (log2),[11],0.0111 (inactive)
same,cell viability (log2),[12],-0.0325 (inactive)
same,cell viability (log2),[13],-0.00588 (inactive)
same,cell viability (log2),[14],-0.00768 (inactive)
same,cell viability (log2),[15],-0.00204 (inactive)
same,cell viability (log2),[16],-0.0249 (inactive)
same,cell viability (log2),[17],0.00934 (inactive)
same,cell viability (log2),[18],-0.0211 (inactive)
same,cell viability (log2),[19],-0.0197 (inactive)
same,cell viability (log2),[20],0.0222 (inactive)
